Experimental data: PubChem BioAssay
Inconclusive results are not listed. Active and inactive are the calls of the source.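 Rule for the calls, unless noted: active = normalized viability below 100% at a tested concentration; inactive = the rest.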

Assays:
[1] = viability loss in pontine glioma line – cell-based, SU-DIPG-XVII, MIPE5.0, CellTiter-Glo, qHTS, dose response (AID 1347060; cut-off not given, nearly all actives have AC50 up to about 26 µM;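 note: cells exposed to compound for 48 hours before viability readout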); conditions: CellTiter-Glo ATP luminescence
[2] = viability loss in pontine glioma line – cell-based, SU-DIPG-XIII, MIPE4.0, CellTiter-Glo, qHTS, dose response (AID 1347061; cut-off not given, nearly all actives have AC50 up to about 37 µM;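 note: cells exposed to compound for 48 hours before readout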); conditions: CellTiter-Glo ATP luminescence
[3] = viability loss in pontine glioma line – cell-based, JHH-DIPG-1, MIPE4.0, CellTiter-Glo, qHTS, dose response (AID 1347062; cut-off not given, nearly all actives have AC50 up to about 27 µM;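 note: cells exposed to compound for two days before readout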); conditions: JHH-DIPG-1 viability, CellTiter-Glo ATP luminescence
[4] = viability loss in pontine glioma line – cell-based, SU-DIPG-IV, MIPE4.0, CellTiter-Glo, qHTS, dose response (AID 1347063; cut-off not given, nearly all actives have AC50 up to about 30 µM;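 note: compound exposure lasted 48 hours before the viability readout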); conditions: CellTiter-Glo ATP luminescence
[5] = viability loss in pontine glioma line – cell-based, SU-DIPG-XIII, MIPE5.0, CellTiter-Glo, qHTS, dose response (AID 1347064; cut-off not given, nearly all actives have AC50 up to about 23 µM;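 note: cells exposed to compound for 48 hours before the viability read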); conditions: CellTiter-Glo ATP luminescence
[6] = viability loss in pontine glioma line – cell-based, SU-DIPG-XXV, MIPE5.0, CellTiter-Glo, qHTS, dose response (AID 1347065; cut-off not given, nearly all actives have AC50 up to about 26 µM;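 note: cells exposed to compound for 48 hours before ATP readout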); conditions: CellTiter-Glo ATP luminescence
[7] = growth inhibition of DIPG cells – cell-based, MIPE4.0 library, CellTiter-Glo luminescence, qHTS (AID 1347066; cut-off not given, nearly all actives have AC50 up to about 30 µM;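 note: cells exposed to compound for 48 hours before readout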); conditions: SU-DIPG-VI viability, CellTiter-Glo ATP luminescence
[8] = JHH-DIPG-1 glioma cell viability, MIPE5.0 library, CellTiter-Glo luminescence, qHTS (AID 1347067; cut-off not given, nearly all actives have AC50 up to about 26 µM;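 note: cells exposed to compound for 48 hours before readout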); conditions: JHH-DIPG-1 glioma viability, CellTiter-Glo ATP luminescence
[9] = compounds altering HSF1 focus formation in cells – imaging, Selleck Cancer Library (AID 1347162; in the data active = plate-normalised HSF1 focus index below about 0.46); conditions: human cells, HSF1 nuclear foci imaging, at 10 µM; SSMD: measured here: HSF1 foci SSMD mean; cell count: measured here: cell number; plate-normalised HSF1 focus index: stronger effect = lower value
[10] = drug combination growth inhibition, ovarian cancer – cell-based, oncology-focused library, rucaparib conditional, profiling panel (AID 1508598); conditions: patient-derived ovarian cancer cells, CellTiter-Glo viability, 144 h, stronger effect = lower value
[11] = growth inhibition, single agent or in combination, cell-based, chromothripsis tumors, cisplatin or BGB combos (AID 1671449; in the data active = inhibition above about 80%;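 note: cells exposed for 96 hours; 0% = vehicle DMSO and 100% = killing by high DMSO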); conditions: LFS_MB_P medulloblastoma cells
[12] = growth inhibition, single agent and combos, cell-based, chromothripsis tumors, cisplatin or BGB combos (AID 1671450; in the data active = inhibition above about 80%;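 note: cells exposed to compound for four days; 0% = vehicle DMSO and 100% = cell killing by high DMSO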); conditions: HDN33 neuroblastoma cells, stronger effect = higher value
[13] = growth inhibition, single agents and combos, ICB984, cell-based, cisplatin or BGB combos, synergistic combos for chromothripsis tumors (AID 1671451; call rule not given here;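 note: cells exposed for 96 hours before readout; 0% = vehicle DMSO and 100% = killing by high DMSO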); conditions: ICB984 medulloblastoma cells, drug combinations, stronger effect = higher value
[14] = growth inhibition, single agents and combos, HTB85, cell-based, BGB or cisplatin IC20 combos, synergistic combos for chromothripsis tumors (AID 1671453; in the data active = inhibition above about 80%;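 note: cells exposed for 96 hours before readout; 0% = vehicle DMSO and 100% = high DMSO killing control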); conditions: HTB85 osteosarcoma cells, drug combinations, stronger effect = higher value
[15] = growth inhibition, MDA-MB-436, cell-based, BGB or cisplatin combos, synergistic combos for chromothripsis tumors (AID 1671458; call rule not given here;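 note: cells exposed for 96 hours; 0% = vehicle DMSO and 100% = killing by high DMSO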); conditions: MDA-MB-436 breast carcinoma growth inhibition, drug combinations, stronger effect = higher value
[16] = BT084 cell growth, single and combined drugs, ICGC_MB145, cisplatin and BGB IC40 combos (AID 1671461; in the data active = inhibition above about 80%;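 note: cells exposed to drugs for 96 hours; 0% = vehicle DMSO and 100% = high DMSO full killing control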); conditions: BT084 medulloblastoma cells, drug combinations, stronger effect = higher value
[17] = RCMB18 cell growth, single agent and combined, cisplatin and BGB IC40 combos (AID 1671462; in the data active = inhibition above about 80%;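 note: cells exposed to compound for four days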); conditions: RCMB18 medulloblastoma cells, stronger effect = higher value

## O=C(/C=C/c1cccc(S(=O)(=O)Nc2ccccc2)c1)NO
[1]
  AC50: 2090 nM (active)
[2]
  AC50: 15200 nM (active)
[3]
  AC50: 7620 nM (active)
[4]
  AC50: 3400 nM (active)
[5]
  AC50: 661 nM (active)
[6]
  AC50: 742 nM (active)
[7]
  AC50: 3820 nM (active)
[8]
  AC50: 742 nM (active)
[9]
  SSMD: -3.23
  cell count: 7740
  plate-normalised HSF1 focus index: 0.885 (inactive)
[10]; at 0.000305 µM, OCI-C5x cells, with rucaparib 10 µM, 100% = cells with rucaparib alone
  viability: 104% (inactive)
[10]; at 0.000305 µM, OCI-C5x cells, without rucaparib
  viability: 114% (inactive)
[10]; at 0.000305 µM, OCI-P5x cells, with rucaparib 20 µM, 100% = cells with rucaparib alone
  viability: 106% (inactive)
[10]; at 0.000305 µM, OCI-P5x cells, without rucaparib
  viability: 94% (active)
[10]; at 0.00122 µM, OCI-C5x cells, with rucaparib 10 µM, 100% = cells with rucaparib alone
  viability: 98.8% (active)
[10]; at 0.00122 µM, OCI-C5x cells, without rucaparib
  viability: 117% (inactive)
[10]; at 0.00122 µM, OCI-P5x cells, with rucaparib 20 µM, 100% = cells with rucaparib alone
  viability: 113% (inactive)
[10]; at 0.00122 µM, OCI-P5x cells, without rucaparib
  viability: 100% (inactive)
[10]; at 0.00488 µM, OCI-C5x cells, with rucaparib 10 µM, 100% = cells with rucaparib alone
  viability: 114% (inactive)
[10]; at 0.00488 µM, OCI-C5x cells, without rucaparib
  viability: 117% (inactive)
[10]; at 0.00488 µM, OCI-P5x cells, with rucaparib 20 µM, 100% = cells with rucaparib alone
  viability: 101% (inactive)
[10]; at 0.00488 µM, OCI-P5x cells, without rucaparib
  viability: 95% (active)
[10]; at 0.0195 µM, OCI-C5x cells, with rucaparib 10 µM, 100% = cells with rucaparib alone
  viability: 104% (inactive)
[10]; at 0.0195 µM, OCI-C5x cells, without rucaparib
  viability: 119% (inactive)
[10]; at 0.0195 µM, OCI-P5x cells, with rucaparib 20 µM, 100% = cells with rucaparib alone
  viability: 90.8% (active)
[10]; at 0.0195 µM, OCI-P5x cells, without rucaparib
  viability: 88.4% (active)
[10]; at 0.0781 µM, OCI-C5x cells, with rucaparib 10 µM, 100% = cells with rucaparib alone
  viability: 97.6% (active)
[10]; at 0.0781 µM, OCI-C5x cells, without rucaparib
  viability: 112% (inactive)
[10]; at 0.0781 µM, OCI-P5x cells, with rucaparib 20 µM, 100% = cells with rucaparib alone
  viability: 77.4% (active)
[10]; at 0.0781 µM, OCI-P5x cells, without rucaparib
  viability: 75.3% (active)
[10]; at 0.313 µM, OCI-C5x cells, with rucaparib 10 µM, 100% = cells with rucaparib alone
  viability: 77% (active)
[10]; at 0.313 µM, OCI-C5x cells, without rucaparib
  viability: 75.9% (active)
[10]; at 0.313 µM, OCI-P5x cells, with rucaparib 20 µM, 100% = cells with rucaparib alone
  viability: 43.7% (active)
[10]; at 0.313 µM, OCI-P5x cells, without rucaparib
  viability: 63.5% (active)
[10]; at 1.25 µM, OCI-C5x cells, with rucaparib 10 µM, 100% = cells with rucaparib alone
  viability: 12.7% (active)
[10]; at 1.25 µM, OCI-C5x cells, without rucaparib
  viability: 12.1% (active)
[10]; at 1.25 µM, OCI-P5x cells, with rucaparib 20 µM, 100% = cells with rucaparib alone
  viability: 17.8% (active)
[10]; at 1.25 µM, OCI-P5x cells, without rucaparib
  viability: 35.8% (active)
[10]; at 5 µM, OCI-C5x cells, with rucaparib 10 µM, 100% = cells with rucaparib alone
  viability: 5.06% (active)
[10]; at 5 µM, OCI-C5x cells, without rucaparib
  viability: 5.35% (active)
[10]; at 5 µM, OCI-P5x cells, with rucaparib 20 µM, 100% = cells with rucaparib alone
  viability: 2.89% (active)
[10]; at 5 µM, OCI-P5x cells, without rucaparib
  viability: 3.18% (active)
[11]; at 0.5 µM, stronger effect = higher value
  inhibition: 40.5% (inactive)
[11]; measured here: combination with BGB IC20, at 0.005 µM
  inhibition: -0.936%
[11]; measured here: combination with BGB IC40, at 0.005 µM
  inhibition: -11.3%
[11]; measured here: combination with BGB IC40, at 0.05 µM
  inhibition: -18.3%
[11]; measured here: combination with cisplatin, at 0.5 µM, stronger effect = higher value
  inhibition: 101%
[11]; measured here: combination with cisplatin, at 5 µM, stronger effect = higher value
  inhibition: 112%
[12]; BGB combo, at 5 µM
  inhibition: 99.6%
[12]; at 0.5 µM
  inhibition: 28.3% (inactive)
[12]; cisplatin combo, at 5 µM
  inhibition: 99.8%
[12]; measured here: with BGB IC20 combination, at 0.5 µM
  inhibition: 17.9%
[12]; measured here: with cisplatin IC20 combination, at 0.5 µM
  inhibition: 21.7%
[12]; single agent, at 5 µM
  inhibition: 99.8%
[13]; BGB IC20 combo, at 0.005 µM
  inhibition: 18.9%
[13]; BGB IC40 combo, at 0.005 µM
  inhibition: 36.1%
[13]; BGB IC40 combo, at 0.05 µM
  inhibition: 94.9%
[13]; at 0.5 µM
  inhibition: -22.2% (inactive)
[13]; cisplatin combo, at 0.05 µM
  inhibition: 94.8%
[13]; cisplatin combo, at 0.5 µM
  inhibition: -34.3%
[13]; cisplatin combo, at 5 µM
  inhibition: -34.9%
[13]; measured here: 5 uM single agent, at 5 µM
  inhibition: -35.3%
[14]; at 0.5 µM
  inhibition: 34.5% (inactive)
[14]; measured here: with BGB IC20, at 0.5 µM
  inhibition: 8.9%
[14]; measured here: with BGB IC20, at 5 µM
  inhibition: 99.2%
[14]; measured here: with cisplatin IC20, at 0.5 µM
  inhibition: 49.8%
[14]; measured here: with cisplatin IC20, at 5 µM
  inhibition: 99.8%
[14]; single agent, at 5 µM
  inhibition: 99.7%
[15]; at 0.5 µM
  inhibition: 33.7% (inactive)
[15]; measured here: BGB combination, at 0.5 µM
  inhibition: 25.2%
[15]; measured here: BGB combination, at 5 µM
  inhibition: 62%
[15]; measured here: cisplatin combination, at 0.5 µM
  inhibition: 26.3%
[15]; measured here: cisplatin combination, at 5 µM
  inhibition: 66.1%
[16]; at 0.5 µM
  inhibition: 38.7% (inactive)
[16]; cisplatin combination, at 0.5 µM
  inhibition: 58.9%
[16]; cisplatin combination, at 5 µM
  inhibition: 102%
[16]; measured here: BGB IC40 combination 0.05 uM, at 0.05 µM
  inhibition: 14.1%
[16]; single agent, at 5 µM
  inhibition: 108%
[17]; at 0.5 µM
  inhibition: 32.4% (inactive)
[17]; cisplatin combo, at 5 µM
  inhibition: 91.3%
[17]; measured here: BGB IC40 combination, at 0.05 µM
  inhibition: -15.7%
[17]; measured here: combination with cisplatin, at 0.5 µM
  inhibition: 51.1%
[17]; single agent, at 5 µM
  inhibition: 92.7%
